Compound activity: PubChem, several laboratories
SENP7 inh – blocks the human protease SENP7; recombinant SENP7, Z-RLRGG-aminoluciferin luminescence, 40 min; inhibition, % at 5 µM; hit rate 1.5% among 330,000; AID 434973;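 active = inhibition above about 50% at the single test dose, limit read from the data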;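 note: plate controls were DMSO with enzyme for no effect and no enzyme buffer wells for full effect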
Target sequence (Q9BQF6 706-1050 limits assumed): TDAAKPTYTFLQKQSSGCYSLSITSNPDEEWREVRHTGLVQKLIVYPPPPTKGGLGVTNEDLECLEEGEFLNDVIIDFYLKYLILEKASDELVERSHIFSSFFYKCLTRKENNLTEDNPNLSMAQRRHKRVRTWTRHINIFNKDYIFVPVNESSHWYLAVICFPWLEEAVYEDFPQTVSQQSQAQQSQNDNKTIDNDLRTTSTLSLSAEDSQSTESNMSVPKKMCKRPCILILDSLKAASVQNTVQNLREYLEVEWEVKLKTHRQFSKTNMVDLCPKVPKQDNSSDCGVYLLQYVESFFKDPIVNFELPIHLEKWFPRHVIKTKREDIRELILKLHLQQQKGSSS
SENP8 block-1 – inhibitors of human SENP8 protease. purified SENP8, Z-RLRGG-aminoluciferin cleavage, luminescence. inhibition, % at 10 µM. hit rate 1.2% among 330,000. AID 2540; in the data active = inhibition above about 50%
Target sequence (Q96LD8 whole entry, looked up): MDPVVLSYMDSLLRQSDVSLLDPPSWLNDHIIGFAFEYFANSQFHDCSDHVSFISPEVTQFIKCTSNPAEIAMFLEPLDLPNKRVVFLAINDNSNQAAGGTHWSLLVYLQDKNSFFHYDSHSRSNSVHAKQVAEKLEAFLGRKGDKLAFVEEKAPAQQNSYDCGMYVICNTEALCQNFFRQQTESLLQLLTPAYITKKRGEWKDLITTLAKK
Platelet DG rel – platelet dense granule release activity; inhibition, %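 (compounds screened at 7.5 µM in platelet-rich plasma)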; human platelet-rich plasma, SFLLRN dense granule ATP release, luminescence; hit rate 0.22% among 300,000;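 active = mean replicate score, as percent of positive control, at or above 50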
SENP6 block – blocks the human protease SENP6; Q9GZR1; Recombinant SENP6 catalytic domain, aminoluciferin luminescence; inhibition, % at 10 µM; hit rate 1.8% among 330,000;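 active = inhibition above about 50% at the single tested dose, limit read from the data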;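 note: plate controls were DMSO wells with enzyme for no effect and DMSO wells lacking enzyme for full effect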
SENP8 block-2 – blocks human SENP8 cleavage of Nedd8 substrate; inhibition, % at 20 µM; Q96LD8; AID 602440; recombinant SENP8, Nedd8 substrate fluorescence; hit rate 0.64% among 360,000; in the data active = inhibition mostly above about 40%, no sharp cut-off; inactive = mostly below about 27%
HSP90 inh – inhibitors of HSP90 luciferase refolding in rabbit reticulocyte lysate; luciferase refolding luminescence, 3 h; inhibition, % at 5.6 µM; hit rate 0.91% among 290,000; AID 1789;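 active = inhibition above the screen-wide mean plus 3 SD, computed separately per campaign, cut at about 16% in these data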;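 note: 0% = DMSO wells and 100% = 60 µM geldanamycin wells; inhibitors lower the luminescence because luciferase stays unfolded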
HSP90 inh confirm – confirmation of HSP90 inhibitors; hit rate 64% among 2,300; inhibition, % at 5.9 µM; AID 1846; rabbit reticulocyte lysate, luciferase refolding luminescence, 3 h; shares compounds with HSP90 inh; in the data active = inhibition above about 18%;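 note: 0% = vehicle wells and 100% = reference inhibitor wells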
FLuc counter – blocks native firefly luciferase in HSP90 counter-screen. shares compounds with HSP90 inh. purified native firefly luciferase, luminescence. inhibition, % at 5.9 µM. hit rate 48% among 2,300;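 active = inhibition above the mean inhibition of all tested sample wells plus 3 SD, cut at about 10% in these data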;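 note: 0% = DMSO with luciferase and 100% = wells lacking luciferase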
* = called active by the depositor; i = inactive; / = no result shown. In the library only some 2.8% were active in any assay of this set; here they are far more common.

SMILES	SENP7 inh	SENP8 block-1	Platelet DG rel	SENP6 block	SENP8 block-2	HSP90 inh	HSP90 inh confirm	FLuc counter
Cc1nn(C)cc1C(=O)Nc1ccc2c(c1)OCCO2	-0.3	-5.2	-5.3	-16.4	10.5	18.6*	20.8*	9.0
COc1ccc(N2CCN(C(CNC(=O)C(=O)NC3CCCC3)c3ccco3)CC2)cc1 (stereo unspecified)	-0.6	0.4	0.0	0.3	19.4	/	/	/
COc1ccc(-n2c(C)cc(SC)c(C(C)=O)c2=S)cc1	5.7	2.7	-11.3	0.1	15.4	2.8	/	/
[O-]/[N+](=C\c1ccco1)c1ccc(Cl)cc1	6.3	10.9	15.3	10.5	6.7	41.9*	82.1*	-34.7
Cc1csc(N=Nc2ccc(N(C)C)cc2)[n+]1[O-]	/	/	/	/	11.0	/	/	/
COCCCN=C1NN=C(c2cc(C)n(-c3ccccc3F)c2C)CS1	0.8	-4.5	0.8	-14.1	16.3	17.6*	69.5*	64.4*
CC1=C(C(=O)NCc2ccc3c(c2)OCO3)C2(CCC(C)CC2)OC1=O (stereo unspecified)	-6.0	-0.3	-3.4	-12.5	8.6	57.5*	-6.7	-10.2
COc1ccc(OC)c(/C=N/NC(=O)c2[nH]ncc2Br)c1	3.5	-6.9	10.0	-32.4	-413.9	3.1	/	/
Cc1nc2c(-c3ccc(F)cc3)c(C)nn2c(C)c1CCC(=O)NCCN1CCOCC1	-6.9	-10.0	-14.3	-11.6	-17.8	39.7*	4.2	-0.2
COC(=O)c1ccc(N=Nc2c(C)[nH]n(-c3ccccc3)c2=O)cc1	0.8	1.0	3.6	2.6	33.1	25.9*	30.1*	-3.7
CC(c1ccco1)N(C(=O)c1ccccc1F)c1ccccn1 (stereo unspecified)	4.6	-5.4	-0.1	-1.6	-138.9	2.4	/	/
CCS(=O)(=O)c1ccc(C=NNc2nc3ccccc3o2)cc1	/	/	/	/	-220.0	/	/	/
O=C(CN1C(=O)NC2(CCCC2)C1=O)OCCOc1ccccc1Cl	0.8	5.7	-0.3	-7.0	8.6	/	/	/
COc1cc(C2C(C#N)=C(N)Oc3n[nH]c(-c4cccs4)c32)cc(OC)c1O (stereo unspecified)	12.2	9.7	3.8	25.3	6.8	23.8*	-2.8	-6.9
O=C(CC[C@H]1O[C@@H](n2cnc3c(NC(=O)c4ccccc4)ncnc32)[C@H](O)[C@@H]1O)N[C@@H](CO)c1ccccc1	/	/	/	/	6.5	/	/	/
CCOC(=O)N1CCN(C(=O)c2ccc3nc(N4CCCCC4)sc3c2)CC1	4.3	2.9	-3.0	5.7	14.0	21.9*	23.2*	-6.3
CCNc1nc(NCC)nc(N/N=C/c2cc(OC)c(OC)c(OC)c2)n1	3.1	-1.9	6.0	-15.2	2.6	-1.5	/	/
C=CCn1c(SCC(=O)NCCOC)nnc1-c1cc2c(s1)CCC(CC)C2 (stereo unspecified)	-1.7	-1.4	-3.1	-10.6	-7.4	52.1*	1.7	-11.8
CCCC1OC(c2cc3c(cc2Cl)OCO3)OCC1CC (stereo unspecified)	/	/	/	/	6.0	/	/	/
COc1ccc(CCNC(=O)c2cc(-c3cc(Cl)cc(Cl)c3)oc2C)cc1	-1.3	5.4	-5.0	-3.2	4.2	18.9*	6.4	-4.2
Cc1c(/C=N/Nc2ccc(C(=O)O)cc2)c2ccccc2n1C	9.6	2.5	-3.8	3.9	-397.6	41.6*	37.7*	26.5*
CC(=O)N1c2ccccc2Oc2cc3ccccc3cc21	-5.2	-6.4	-10.4	8.0	-229.2	21.4*	47.4*	-12.8
CC1Oc2ccccc2C=C1/C=N/Nc1ccc(C(=O)O)cc1 (stereo unspecified)	89.0*	96.2*	3.0	96.4*	-275.9	33.6*	41.3*	24.8*
Cc1cc(C(=O)N/N=C2\CCCC(=O)C2)c(C)n1-c1ccccc1	-3.9	-9.2	-0.6	5.4	-8.0	31.5*	-5.2	-17.6
COC(CNC(=O)C(=O)Nc1cc2c3c(c1)CCN3C(=O)CC2)OC	-14.8	-8.8	-3.6	-4.3	18.4	-4.9	/	/
SMILES	SENP7 inh	SENP8 block-1	Platelet DG rel	SENP6 block	SENP8 block-2	HSP90 inh	HSP90 inh confirm	FLuc counter
CC1CCN(c2nc3ccc(C(=O)N4CCN(Cc5ccccc5)CC4)cc3s2)CC1	-1.4	-3.6	4.1	-5.5	-27.9	69.8*	65.4*	10.1*
CC(C)Oc1cccc(C(=O)NC(=S)Nc2ccccc2)c1	15.9	11.4	-5.1	46.3	5.4	22.8*	19.5*	8.1
Cc1nn(Cc2ccccc2Cl)c(C)c1C(=O)NCc1ccco1	1.9	-0.3	-0.2	-1.9	8.4	-3.2	/	/
O=C(NCc1cccnc1)c1ccc(COc2ccc3c(c2)CCC3)o1	-0.4	-0.8	-10.1	-10.8	20.1	-2.2	/	/
Cc1ccc(C#N)c(SCc2nnc(-c3ccc(Cl)cc3)o2)n1	3.4	-6.7	-6.7	2.6	-283.3	23.9*	75.4*	75.1*
COC1=C/C(=C/c2c(O)c(C#N)c3ccccn23)C=CC1=O	7.2	-1.6	18.5	8.9	-297.5	26.1*	0.1	-0.8
O=c1c2c([nH]c3ccccc13)CCC2	0.3	-8.4	3.1	-17.9	0.5	20.5*	-6.1	-7.3
Cc1nc(NC(=O)c2ccco2)sc1C(=O)O	/	/	30.8	/	-32.3	54.3*	64.0*	-13.1
COc1cccc(CC2(CO)CCCN(Cc3sc(N4CCCC4)nc3Cl)C2)c1 (stereo unspecified)	4.1	-2.4	1.3	-3.7	11.2	-0.9	/	/
COc1ccc(-c2cc(C)nc3c(-c4ccccc4)cnn23)cc1	/	/	2.2	/	18.5	20.9*	45.2*	28.1*
O=C(NCc1ccccn1)c1cccn1-c1ncc(C(F)(F)F)cc1Cl	-4.2	5.1	4.5	7.1	3.9	41.2*	2.6	-1.5
CC(OC(=O)CCOc1ccccc1)C(=O)NC1CC1 (stereo unspecified)	3.8	-9.0	12.0	-5.1	8.2	/	/	/
N/C(=N\OC(=O)c1cc(Br)ccc1Cl)c1ccccn1	33.8	23.8	-4.5	37.7	15.1	1.3	/	/
CC(=O)Oc1ccc(Nc2ccccc2)cc1	-4.0	-10.4	1.0	-16.6	15.7	30.7*	56.5*	-13.5
Cc1[nH]c2ccccc2c1C(C#N)(C#N)C1C(=O)c2ccccc2C1=O	15.5	10.8	5.2	5.7	-446.3	77.1*	78.8*	-24.4
Cc1cc2c(cc1C)NC(=O)CC(c1ccccc1)=N2	/	/	/	/	16.5	/	/	/
CSCCC(NC(=O)c1ccc([N+](=O)[O-])cc1Cl)C(=O)OC1CCCCC1=O (stereo unspecified)	-6.9	-2.5	32.9	-16.9	6.5	6.1	/	/
COc1cc2c(cc1OC)-c1cc(Nc3ccc(C(=O)O)cc3)nc(=O)n1CC2	1.2	4.2	5.4	-4.6	-280.6	3.5	/	/
Cc1ccc(C)c(S(=O)(=O)N2CCC(c3nc4c(nnn4Cc4ccc5c(c4)OCCO5)c(=O)[nH]3)CC2)c1	-1.5	11.7	-5.3	-16.4	16.5	21.5*	25.3*	-3.7
CCCCCC(=O)Nc1ccc(C(=O)COC(=O)CN2C(=O)NC3(CCCC3)C2=O)cc1	-3.1	2.6	-2.9	-15.2	0.2	/	/	/
